An excerpt weighted towards active compounds, which were near 4.7% of everything screened.
D1 PAM: Potentiators of Human D1 Dopamine Receptor: qHTS | D(1A) dopamine receptor (Homo sapiens), P21728 | HEK293 TREx D1 cells, calcium flux, dopamine EC20 potentiation | potentiation, % at 10 µM | 0.036% of 360,000 active; in the data active = potentiation above about 30%
D1 agonist: Allosteric Agonists of the Human D1 Dopamine Receptor: qHTS; HEK293 T-REx D1 cells, calcium flux, agonist mode; 1% of 360,000 active; activation, % at 2 µM; D(1A) dopamine receptor (Homo sapiens), P21728
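Tetracycline-induced HEK293 TREx D1 cells, force-coupled to calcium signalling, were dye-loaded with a no-wash calcium kit. Compound was pin-added after a 10 s baseline. Fluorescence was read kinetically at 1 cycle/s for 180 s, with calcium rises flagged as agonism.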
D1 antag: Antagonist of Human D 1 Dopamine Receptor: qHTS; HEK293 TREx D1 cells, calcium flux, dopamine EC80; active compounds read low; activity change, negative = inhibition, % at 10 µM; AID 504652, 2011; 3.2% of 360,000 active; in the data active = activity change below about -30%
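HEK293 T-REx cells expressing inducible, force-coupled D1 receptor; no-wash Ca dye, 30–90 min RT. Cmpd → 180 s read at 1 Hz → EC80 DA → 180 s read.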
TRHR enhancer: qHTS for Small Molecule Agonists and Allosteric Enhancers of Human TRH Receptor: Primary Screen for Enhancers. Thyrotropin-releasing hormone receptor (Homo sapiens), P34981. TRHR cells, fluo-8 calcium fluorescence, EC20 TRH enhancement. enhancement, % at 2 µM. 0.66% of 360,000 active. AID 493056, 2011; in the data active = enhancement above about 30%
Target sequence (P34981 whole entry, looked up): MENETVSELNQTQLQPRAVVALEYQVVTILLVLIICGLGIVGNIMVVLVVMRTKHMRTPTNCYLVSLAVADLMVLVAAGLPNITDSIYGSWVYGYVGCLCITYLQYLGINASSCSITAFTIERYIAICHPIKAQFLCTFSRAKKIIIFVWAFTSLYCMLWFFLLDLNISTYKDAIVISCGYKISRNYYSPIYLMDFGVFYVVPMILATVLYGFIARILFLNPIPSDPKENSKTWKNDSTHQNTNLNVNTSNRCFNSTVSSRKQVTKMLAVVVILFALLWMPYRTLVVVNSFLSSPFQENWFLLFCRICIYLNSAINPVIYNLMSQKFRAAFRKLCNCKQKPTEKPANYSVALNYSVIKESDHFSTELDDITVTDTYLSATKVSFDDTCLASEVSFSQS
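TRHR-expressing cells loaded with fluo-8 calcium dye were read kinetically (ex 480/em 530) during compound addition, then stimulated with an EC20 of TRH (10 nM final). Enhancement of the Gq-mediated intracellular calcium response was scored.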
TRHR agonist: qHTS for Small Molecule Agonists and Allosteric Enhancers of Human TRH Receptor: Primary Screen for Agonists. Thyrotropin-releasing hormone receptor (Homo sapiens), P34981. TRHR cells, calcium flux fluo-8, FDSS agonist mode. activation, % at 2 µM. 0.18% of 360,000 active. AID 493084, 2011
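TRHR-expressing cells loaded with fluo-8 calcium dye; 23 nL library compound pin-transferred, kinetic FDSS fluorescence (Ex 480/Em 530) recorded about 180 s for agonist-induced calcium release, before a 10 nM TRH EC20 addition for potentiator mode.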
Large screens that a line does not name were inactive; ! = not confirmed by another sample. Cut-off read from the data, not from the text of the source, unless noted: active = activation above about 30%; inactive = the rest.

CCOc1ccc(-n2c(-c3ccccc3)c(C)n3c4c(=O)n(C)c(=O)n(C)c4nc23)cc1	none
Cc1ccc(Cn2ncc3c4sc(C)cc4n(C)c3c2=O)cc1	none
COc1ccc2nc3sc(C(=O)N4CCN(c5ccccc5)CC4)cc3cc2c1	D1 antag -59
CC(C)CCn1c(SCc2cccc(F)c2)nc2ccsc2c1=O	none
CCn1c(=O)cc(SCC(=O)NCc2ccccc2OC)c2ccccc21	none
CCS(=O)(=O)N1CCN(S(=O)(=O)c2ccc3ccccc3c2)CC1	none
Cc1ccc(NC2=NC3(CCCCC3)N=C(N)N2)c(C)c1	D1 antag -66
COc1ccc(CCNc2ccc(N3C(=O)CC(C)C3=O)cc2[N+](=O)[O-])cc1OC (stereo not given)	D1 antag -33.6
Cc1ccc(-c2c(C#N)c(N)n3c(nc4ccccc43)c2C#N)cc1	D1 antag -39
O=C(Cc1ccccc1)Nc1ccc(NC(=O)Cc2ccccc2)c(Cl)c1	D1 antag -36
COc1ccccc1-c1ccc(SCc2ccccc2)nn1	none
CN(C)CCCN(C(=O)c1ccc(S(=O)(=O)N2CCc3ccccc32)cc1)c1nc2c(Cl)cccc2s1	none
CC1=C(C(=O)Nc2ccc(Cl)cc2)C(c2ccc(C(F)(F)F)cc2)n2nnnc2N1 (stereo not given)	none
Cc1ccc(CNC(=O)c2oc3ccc(S(=O)(=O)N4CCC(C)CC4)cc3c2C)cc1	none
O=C(Nc1ccc(N2CCCCC2)c(Cl)c1)c1ncn[nH]1	D1 agonist 39
Cc1ccc2c(c1)N(S(=O)(=O)c1ccc(F)cc1)C(C(C)(C)C)CO2 (stereo not given)	D1 antag -40
CC(=O)Nc1ccc(S(=O)(=O)NNC(=O)COc2ccc(Cl)cc2Cl)cc1	none
Cc1ccc(CN2C(=O)c3ccccc3Sc3ccc(C(=O)NCCCN4CCOCC4)cc32)cc1	D1 agonist 42.8!
COc1ccc(OCC(=O)NNC(=O)Nc2cccc(Cl)c2)cc1	TRHR enhancer 33.7
O=c1c(O)c(-c2cccs2)oc2ccc(Cl)cc12	D1 agonist 385, TRHR enhancer 77, TRHR agonist 168
Cc1c(C)n(Cc2ccc(F)cc2)c2ccc(C(=O)NCCCN3CCOCC3)cc12	D1 antag -37.5
Cc1ccc(S(=O)Cc2ccc(C(=O)NCc3ccc(OC(C)C)cc3)o2)cc1 (stereo not given)	none
Cc1ccc(Cn2c(=O)n(-c3cccc(C(F)(F)F)c3)c(=O)c3c(C)c(C)sc32)c(C)c1	none
COc1ccc(NC(=O)CSC2=Nc3ccccc3C3=NC(CC(=O)NCc4ccc(F)cc4)C(=O)N23)cc1 (stereo not given)	none
Cc1cc(C(C#N)c2ccc(Cl)cc2)c(Cl)cc1NC(=O)c1cc(I)cc(I)c1O (stereo not given)	D1 antag -33.3
COc1cc(O)c(C(=O)/C=C/c2ccccc2)c(OC)c1	D1 antag -56
CC(=O)Nc1ccc(S(=O)(=O)N(C)CC(=O)N(C)Cc2sccc2C)cc1	D1 antag -32
CC1CCN(C(=O)CSc2c(C(C)C)cnc3c2c(=O)n(C)c(=O)n3C)CC1	none
Cc1cc(C)nc(NC(=NCCc2c[nH]c3ccccc23)NC(=O)C(C)(C)C)n1	D1 antag -54.7
O=C(NCc1ccc(F)cc1)c1ccc2c(=O)n3c(nc2c1)CCCCC3	none
C=CCOC(=O)C1=C(C)NC(SCC(=O)Nc2nccs2)=C(C#N)C1c1ccc(Cl)cc1 (stereo not given)	D1 antag -69.6
O=C(Nc1c(C(=O)N2CCN(c3ccc(F)cc3)CC2)oc2ccccc12)c1c(F)cccc1F	D1 antag -59
O=C(Nc1ccccc1)c1ccccc1NC(=O)[C@H]1CCCC[C@H]1C(=O)O	none
COc1ccc(C(=O)NCC(c2ccc(N(C)C)cc2)N2CCc3ccccc32)cc1OC (stereo not given)	none
COc1cc(OC)c(NC(=O)C2=C(C)C(=O)OC23CCCCCC3)cc1Cl	D1 antag -70
O=C1CN(C(=O)COC(=O)c2cccs2)c2ccccc2N1	D1 antag -30
Cc1cccc(-c2nsc(SCC(=O)N3CCCC3)n2)c1	D1 antag -37.2
COc1ccc(CNC(=S)Nc2ccc(Br)cc2)cc1	D1 agonist 37
COc1ccc(C(=O)NCCS(=O)(=O)NCc2cccnc2)cc1	TRHR enhancer 33
Cc1ccc(N2C(=O)N(CC(=O)N(C)Cc3ccccc3)C(=O)C2C)cc1 (stereo not given)	D1 agonist 39, D1 antag -55
O=C(NCCCN1CCOCC1)c1ccc(/C=C2\Oc3ccccc3N(Cc3ccccc3F)C2=O)cc1	none
CCOc1ccc(OCC)c(NC(=O)c2nnn(CC(=O)Nc3ccc(C)cc3C)c2N)c1	none
CS(=O)(=O)CC[C@@H](C(=O)NCCc1ccccc1)N1Cc2ccccc2C1=O	none
O=C(CCC(=O)N1CC2CCCN2c2ccccc21)NCc1ccccc1F (stereo not given)	none
Cc1cc(C(C)(C)C)cc(S(=O)(=O)Nc2cccc(C(=O)O)c2)c1C	none
CCc1ccc(CNC(=O)C2CCN(c3nc4ccccc4nc3C(F)(F)F)CC2)cc1	none
Cc1cccc(-n2nc3c(c2NC(=O)c2ccco2)CS(=O)(=O)C3)c1C	D1 antag -41
CCOC(=O)C1CCCN(c2nc3ccccc3nc2C(C#N)C(=O)OCC)C1 (stereo not given)	none
Cc1ccc(-c2nc(-c3cc4cccc(OCc5ccccc5F)c4oc3=O)no2)cc1	none
CCC(C(=O)NCCc1ccc(Cl)cc1)n1ccc2cc(S(=O)(=O)N3CCCCC3)ccc21 (stereo not given)	none
CCCCCc1cc(=O)oc2c(C(CCN3CCCC3)c3ccc(N(C)C)cc3)c(OC)cc(OC)c12 (stereo not given)	none
O=C(CCCSc1ccccc1)Nc1cccc(CO)c1	D1 antag -34 (no result: D1 PAM)
CCOc1ccc(-c2nnc(SCC(=O)NCc3ccc(Cl)cc3)o2)cc1	none
O=C(NCC1CCN(Cc2cccc(Cl)c2)CC1)Nc1ccc(F)c(Cl)c1	none
CCN1CCN(C(=O)c2ccc3c(c2)N(Cc2cccc(F)c2)C(=O)c2ccccc2S3)CC1	none
COc1ccc(C(=O)c2ccc(OC)cc2OC)cc1	D1 antag -48.5
CCc1nc2ccc(C(=O)NCCCN3CCN(c4ccccc4F)CC3)cc2nc1CC	D1 antag -32

High-throughput results deposited in PubChem BioAssay by National Center for Advancing Translational Sciences (NCATS).
